Records with an inconclusive call do not appear. Calls of active or inactive are those of the source. Rule for the calls, unless noted: active = hit-call score of the fitted dose curve at least 0.9, where 1 is the maximum; inconclusive = response in the unintended direction; inactive = score below 0.9.
Columns and labels:
[1] = target: Oxysterols receptor LXR-alpha (Homo sapiens) (UniProt Q13133); assay: ATG_LXRa_TRANS: Attagene TRANS-FACTORIAL HepG2 Assay for human Liver X Receptor alpha (LXRa) (AID 2282980); settings: HepG2 Attagene TRANS reporter, LXRa transactivation
Chain of Oxysterols receptor LXR-alpha (Homo sapiens) (Q13133 whole entry, looked up, the tested form may be a part): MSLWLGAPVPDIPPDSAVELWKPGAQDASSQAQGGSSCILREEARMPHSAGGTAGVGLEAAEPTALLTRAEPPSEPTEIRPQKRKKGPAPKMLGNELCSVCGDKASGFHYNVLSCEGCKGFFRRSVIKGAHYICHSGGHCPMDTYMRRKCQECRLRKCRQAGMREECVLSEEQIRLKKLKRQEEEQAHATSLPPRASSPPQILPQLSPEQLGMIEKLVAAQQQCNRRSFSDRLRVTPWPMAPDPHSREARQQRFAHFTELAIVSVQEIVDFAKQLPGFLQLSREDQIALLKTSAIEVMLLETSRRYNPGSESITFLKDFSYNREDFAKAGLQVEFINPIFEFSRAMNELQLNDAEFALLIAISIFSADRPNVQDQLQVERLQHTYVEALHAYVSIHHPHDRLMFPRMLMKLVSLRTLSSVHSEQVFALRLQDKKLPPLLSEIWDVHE
Procedure, shortened: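 Chemical-induced reporter mRNA measured by RT-PCR with fluorescent labelling and capillary electrophoresis after 24 h dosing of transiently transfected HepG2 cells expressing exogenous NR-Gal4 chimeras; increases scored against DMSO baseline.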

[2] = target: Oxysterols receptor LXR-beta (Homo sapiens) (UniProt P55055); assay: ATG_LXRb_TRANS: Attagene TRANS-FACTORIAL HepG2 Assay for human Liver X Receptor beta (LXRb) (AID 2282981); settings: HepG2 Attagene TRANS GAL4-LXRb reporter, mRNA
Chain of Oxysterols receptor LXR-beta (Homo sapiens) (P55055 whole entry, looked up, the tested form may be a part): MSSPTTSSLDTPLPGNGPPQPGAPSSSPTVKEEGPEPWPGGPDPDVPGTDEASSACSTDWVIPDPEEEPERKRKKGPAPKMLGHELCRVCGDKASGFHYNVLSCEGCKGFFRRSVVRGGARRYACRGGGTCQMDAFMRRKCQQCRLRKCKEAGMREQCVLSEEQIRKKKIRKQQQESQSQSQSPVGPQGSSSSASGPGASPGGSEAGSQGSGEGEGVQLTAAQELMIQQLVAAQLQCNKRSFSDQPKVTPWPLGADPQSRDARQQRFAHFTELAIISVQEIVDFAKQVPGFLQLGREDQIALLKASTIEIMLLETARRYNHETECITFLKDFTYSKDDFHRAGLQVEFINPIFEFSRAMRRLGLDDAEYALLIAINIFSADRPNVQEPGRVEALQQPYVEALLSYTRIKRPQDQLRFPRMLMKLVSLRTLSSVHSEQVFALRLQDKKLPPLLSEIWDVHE
Procedure, shortened: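 After 24 h of chemical treatment, transfected HepG2 cells yield total RNA; reporter cDNA is PCR-amplified, FAM-labelled, HpaI-cut and run on capillary electrophoresis. Signal reflects chimeric LXRb-Gal4 activity on GAL4-UAS reporters.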

[3] = ATG_M_06_TRANS: Attagene TRANS-FACTORIAL HepG2 Assay for M06 Transcription Factor (Internal Marker) (AID 2282983); settings: HepG2 Attagene TRANS M06 internal marker reporter;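 note: reporter transcript level by RT-PCR then capillary electrophoresis fluorescence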
Procedure, shortened: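 Background-control reporter readout: after 24 h chemical exposure of transiently transfected HepG2 (GAL4-UAS reporter units), mRNA quantified by RT-PCR with fluorescent labeling and capillary electrophoresis. Gain-of-signal fitting against DMSO baseline.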

[4] = ATG_M_32_TRANS: Attagene TRANS-FACTORIAL HepG2 Assay for M32 Transcription Factor (Internal Marker) (AID 2282984); settings: HepG2 Attagene TRANS M32 internal marker reporter;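 note: transcript level of a background control reporter unit measured by RT-PCR and capillary electrophoresis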
Procedure, shortened: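 Cell-based TRANS-format assay in HepG2: exogenous chimeric GAL4 reporter units transiently expressed, compounds applied 24 h. Reporter mRNA detected by RT-PCR plus capillary electrophoresis; this readout is an internal background marker.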

[5] = target: Nuclear receptor subfamily 4 group A member 2 (Homo sapiens) (UniProt P43354); assay: ATG_NURR1_TRANS: Attagene TRANS-FACTORIAL HepG2 Assay for human Nuclear Receptor Related Protein 1 (NURR1) (AID 2282985); settings: HepG2 Attagene TRANS reporter, mRNA readout
Chain of Nuclear receptor subfamily 4 group A member 2 (Homo sapiens) (P43354 whole entry, looked up, the tested form may be a part): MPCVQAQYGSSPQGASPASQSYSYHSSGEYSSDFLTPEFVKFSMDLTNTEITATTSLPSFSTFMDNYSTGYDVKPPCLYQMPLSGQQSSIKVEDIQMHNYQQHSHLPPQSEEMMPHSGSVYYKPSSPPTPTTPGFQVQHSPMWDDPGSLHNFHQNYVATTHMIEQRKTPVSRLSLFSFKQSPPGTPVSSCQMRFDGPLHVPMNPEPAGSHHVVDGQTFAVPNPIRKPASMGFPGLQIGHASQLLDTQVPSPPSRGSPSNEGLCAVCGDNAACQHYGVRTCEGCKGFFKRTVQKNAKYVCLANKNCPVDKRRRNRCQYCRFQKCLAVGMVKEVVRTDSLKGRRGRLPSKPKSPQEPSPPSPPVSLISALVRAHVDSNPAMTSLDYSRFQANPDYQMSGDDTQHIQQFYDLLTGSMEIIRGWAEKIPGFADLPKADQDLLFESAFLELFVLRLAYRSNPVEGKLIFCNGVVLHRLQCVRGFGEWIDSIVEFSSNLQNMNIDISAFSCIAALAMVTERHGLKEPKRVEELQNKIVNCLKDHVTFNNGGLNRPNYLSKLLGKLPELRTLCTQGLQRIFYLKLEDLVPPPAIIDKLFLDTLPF
Procedure, shortened: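 Measures transcriptional activation by an exogenous NR-Gal4 chimera in transfected HepG2 liver cells. After 24 h, reporter RNA is reverse-transcribed, amplified and resolved by capillary electrophoresis; DMSO defines baseline.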

[6] = target: Nuclear respiratory factor 1 (Homo sapiens) (UniProt Q16656); assay: ATG_NRF1_CIS: Attagene CIS-FACTORIAL HepG2 Assay for human Nuclear Respiratory Factor 1 (NRF1) Orphan Gene (AID 2282987; active = hit-call score of the fitted dose curve at least 0.9, where 1 is the maximum; inactive = score below 0.9); settings: HepG2 NRF1 cis-element reporter, Attagene multiplex; actives raise or lower the signal
Chain of Nuclear respiratory factor 1 (Homo sapiens) (Q16656 whole entry, looked up): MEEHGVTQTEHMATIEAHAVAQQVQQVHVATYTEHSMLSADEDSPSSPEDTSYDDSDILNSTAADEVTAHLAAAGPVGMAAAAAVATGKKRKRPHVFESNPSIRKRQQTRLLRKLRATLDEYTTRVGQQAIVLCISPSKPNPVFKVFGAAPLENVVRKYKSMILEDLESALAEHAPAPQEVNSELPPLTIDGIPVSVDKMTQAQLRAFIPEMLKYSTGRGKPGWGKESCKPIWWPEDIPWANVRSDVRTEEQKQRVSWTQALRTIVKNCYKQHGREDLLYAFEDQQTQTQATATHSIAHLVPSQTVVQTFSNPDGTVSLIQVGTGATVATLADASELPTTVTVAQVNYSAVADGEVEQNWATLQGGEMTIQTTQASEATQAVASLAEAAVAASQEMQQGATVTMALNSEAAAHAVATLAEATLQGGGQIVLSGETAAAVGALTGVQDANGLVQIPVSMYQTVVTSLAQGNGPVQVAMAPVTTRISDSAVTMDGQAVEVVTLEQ
Procedure, shortened: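 Human hepatoma HepG2 cells carrying transfected promoter-regulated reporter units were incubated with test chemicals for 24 h. Reporter transcripts were measured by RT-PCR plus capillary electrophoresis, and endpoints derived by bidirectional fitting with DMSO as baseline.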

[7] = ATG_NFI_CIS: Attagene CIS-FACTORIAL HepG2 Assay for human Nuclear Factor I (NFI) (AID 2282989; active = hit-call score of the fitted dose curve at least 0.9, where 1 is the maximum; inactive = score below 0.9); settings: HepG2 cis-regulatory reporter, NFI response element transcription; actives raise or lower the signal
Procedure, shortened: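 Transfected HepG2 liver cells, exposed 24 h, supplied total RNA for oligo(dT) reverse transcription and reporter-specific PCR. Labelled, HpaI-cut fragments were sized by capillary electrophoresis; DMSO set the baseline for bidirectional fitting.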

[8] = target: Myc proto-oncogene protein (Homo sapiens) (UniProt P01106); assay: ATG_Myc_CIS: Attagene CIS-FACTORIAL HepG2 Assay for human Myelocytomatosis (Myc) Proto-Oncogene Transcription Factor (AID 2282990; active = hit-call score of the fitted dose curve at least 0.9, where 1 is the maximum; inactive = score below 0.9); settings: HepG2, Attagene cis-reporter transcription factor activity; actives raise or lower the signal
Chain of Myc proto-oncogene protein (Homo sapiens) (P01106 whole entry, looked up): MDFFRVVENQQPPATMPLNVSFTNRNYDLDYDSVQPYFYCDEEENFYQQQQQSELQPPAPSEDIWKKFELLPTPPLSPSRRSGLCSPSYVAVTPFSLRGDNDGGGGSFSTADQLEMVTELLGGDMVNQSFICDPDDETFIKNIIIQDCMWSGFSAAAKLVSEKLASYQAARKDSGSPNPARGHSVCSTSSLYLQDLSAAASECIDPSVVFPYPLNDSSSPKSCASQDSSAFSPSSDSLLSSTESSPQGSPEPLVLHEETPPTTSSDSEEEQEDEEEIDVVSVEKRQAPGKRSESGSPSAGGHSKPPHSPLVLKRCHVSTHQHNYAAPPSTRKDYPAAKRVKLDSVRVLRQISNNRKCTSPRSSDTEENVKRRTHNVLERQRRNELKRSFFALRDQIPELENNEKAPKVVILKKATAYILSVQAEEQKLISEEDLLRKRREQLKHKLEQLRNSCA
Procedure, shortened: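 HepG2, transient MRTU transfection (cis promoters, endogenous TFs); 24 h dosing; TriZol RNA → oligo(dT) RT → PCR → 6-FAM primer extension → HpaI cut → CE. Bidirectional fit vs DMSO.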

[9] = target: Hepatocyte nuclear factor 4-alpha (Homo sapiens) (UniProt P41235); assay: ATG_HNF4a_TRANS: Attagene TRANS-FACTORIAL HepG2 Assay for human Hepatocyte Nuclear Factor 4 alpha (HNF4a) (AID 2282982); settings: HepG2 HNF4a transactivation reporter, mRNA readout
Chain of Hepatocyte nuclear factor 4-alpha (Homo sapiens) (P41235 whole entry, looked up): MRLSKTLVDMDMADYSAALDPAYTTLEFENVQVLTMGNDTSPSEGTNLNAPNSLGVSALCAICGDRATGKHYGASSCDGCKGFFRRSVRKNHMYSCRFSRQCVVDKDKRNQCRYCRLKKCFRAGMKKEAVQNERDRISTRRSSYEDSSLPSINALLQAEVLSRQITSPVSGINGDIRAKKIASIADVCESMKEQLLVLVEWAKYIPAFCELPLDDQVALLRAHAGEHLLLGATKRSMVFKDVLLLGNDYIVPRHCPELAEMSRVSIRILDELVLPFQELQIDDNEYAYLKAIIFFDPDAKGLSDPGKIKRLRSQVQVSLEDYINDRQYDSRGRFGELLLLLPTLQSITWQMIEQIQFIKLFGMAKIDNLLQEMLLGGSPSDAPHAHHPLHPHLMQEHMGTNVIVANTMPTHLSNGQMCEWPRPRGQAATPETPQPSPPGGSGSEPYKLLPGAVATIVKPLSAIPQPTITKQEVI
Procedure, shortened: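 Multiplexed reporter assay: transfected HepG2, 24 h exposure, total RNA → oligo(dT) RT → PCR → 6-FAM extension → HpaI digest → CE fluorescence. DMSO = negative control.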

[10] = target: Transcriptional activator Myb (Homo sapiens) (UniProt P10242); assay: ATG_Myb_CIS: Attagene CIS-FACTORIAL HepG2 Assay for human Myeloblastosis (Myb) Proto-Oncogene Transcription Factor (AID 2282986; active = hit-call score of the fitted dose curve at least 0.9, where 1 is the maximum; inactive = score below 0.9); settings: HepG2 Attagene CIS-FACTORIAL Myb reporter transcription; actives raise or lower the signal
Chain of Transcriptional activator Myb (Homo sapiens) (P10242 whole entry, looked up): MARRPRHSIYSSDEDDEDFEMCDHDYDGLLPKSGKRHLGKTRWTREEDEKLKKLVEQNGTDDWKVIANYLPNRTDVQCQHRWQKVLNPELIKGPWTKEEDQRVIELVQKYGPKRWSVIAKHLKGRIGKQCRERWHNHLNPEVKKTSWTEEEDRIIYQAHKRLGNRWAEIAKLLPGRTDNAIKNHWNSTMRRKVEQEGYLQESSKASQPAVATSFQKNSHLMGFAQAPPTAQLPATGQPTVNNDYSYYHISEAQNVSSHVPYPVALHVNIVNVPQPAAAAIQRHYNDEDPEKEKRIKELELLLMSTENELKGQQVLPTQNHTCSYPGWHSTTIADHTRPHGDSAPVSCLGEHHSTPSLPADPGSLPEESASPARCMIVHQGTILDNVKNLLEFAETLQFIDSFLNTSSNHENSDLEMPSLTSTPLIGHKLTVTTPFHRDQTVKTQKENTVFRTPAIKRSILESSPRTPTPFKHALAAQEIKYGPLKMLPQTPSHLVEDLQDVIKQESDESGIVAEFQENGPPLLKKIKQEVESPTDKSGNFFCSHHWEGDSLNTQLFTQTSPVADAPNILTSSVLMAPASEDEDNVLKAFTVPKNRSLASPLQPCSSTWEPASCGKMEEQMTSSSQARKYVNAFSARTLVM
Procedure, shortened: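 Endogenous transcription factor activity at a Myb-responsive cis element is reported in human liver HepG2 cells after 24 h chemical treatment. Reporter mRNA is detected by RT-PCR and capillary electrophoresis fluorescence, with DMSO as baseline.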

Measured: AC50

COC(=O)c1ccccc1O
active: [1] 25.8 µM | [2] 25.5 µM
not listed: [9] | [10]
inactive: all other assays above

O=C(O)c1cc(N=Nc2ccc(S(=O)(=O)Nc3ccccn3)cc2)ccc1O
not listed: [2] | [3] | [5]
inactive: all other assays above

CNCc1ccc(NC(=O)c2c[nH]c3c2C(=O)CCC3)cc1
inactive: all assays above

COc1cccc(-c2ccc(/C=C\CN3CCCCCC3)cc2Cl)c1
not listed: [4]
inactive: all other assays above

CN(C)c1ccc(N=NS(=O)(=O)O)cc1
inactive: [1] | [2] | [3] | [6] | [7] | [8]

O=C1CCCCCN1
not listed: [4] | [9]
inactive: all other assays above

Cn1cnc([N+](=O)[O-])c1Sc1ncnc2nc[nH]c12
not listed: [4] | [5]
inactive: all other assays above

O=C1OC(=O)C2C3C=CC(C3)C12 (stereo unspecified)
not listed: [2] | [3] | [5]
inactive: all other assays above

O=C(O)c1cccc(N(Cc2cccnc2)c2ccc(OC(F)F)c(OC(F)F)c2)c1
not listed: [2] | [5] | [10]
inactive: all other assays above

CCCCC(CC)COC(=O)c1ccc(C(=O)OCC(CC)CCCC)cc1 (stereo unspecified)
inactive: [1] | [9] | [3] | [6] | [7] | [8]

O=C(OC[C@H]1O[C@@H](OC(=O)c2cc(O)c(O)c(OC(=O)c3cc(O)c(O)c(O)c3)c2)[C@H](OC(=O)c2cc(O)c(O)c(OC(=O)c3cc(O)c(O)c(O)c3)c2)[C@@H](OC(=O)c2cc(O)c(O)c(OC(=O)c3cc(O)c(O)c(O)c3)c2)[C@@H]1OC(=O)c1cc(O)c(O)c(OC(=O)c2cc(O)c(O)c(O)c2)c1)c1cc(O)c(O)c(OC(=O)c2cc(O)c(O)c(O)c2)c1
not listed: [4] | [5]
inactive: all other assays above

CC(C)=CCCC(C)=CC=O
active: [5] 100 µM
not listed: [2] | [10]
inactive: all other assays above

CCCN(C1CCN(C(=O)C2CCNCC2)CC1)[C@@H]1CCc2ccc(OC)cc2C1
active: [8] 175 µM
not listed: [3] | [10]
inactive: all other assays above

CC[C@H](C)C(=O)O[C@H]1C[C@@H](C)C=C2C=C[C@H](C)[C@H](CC[C@@H]3C[C@@H](O)CC(=O)O3)[C@H]21
not listed: [2] | [10]
inactive: all other assays above

COc1ccc(/C=C/S(=O)(=O)NC(=O)c2ccc(C)cc2Cl)cc1
inactive: [1] | [2] | [4] | [6] | [7] | [8]

Cc1[nH]cnc1C[C@H]1CCc2c(C)c3ccccc3n2C1=O
active: [6] 13.1 µM
not listed: [9] | [10]
inactive: all other assays above

COCCOc1cc2cc(C(=O)NC3CCN(C(C)C)CC3)n(CC(=O)Nc3ccc(Cl)cn3)c2cn1
not listed: [2] | [5] | [10]
inactive: all other assays above

O=c1n(CC2CO2)c(=O)n(CC2CO2)c(=O)n1CC1CO1 (stereo unspecified)
active: [7] 47 µM | [8] 58.4 µM
not listed: [4] | [10]
inactive: all other assays above

CCCCC(CC)COC(=O)CCCCCCCCC(=O)OCC(CC)CCCC (stereo unspecified)
not listed: [3]
inactive: all other assays above

CCc1cc(SCc2sc(-c3ccc(C(F)(F)F)cc3)nc2CN2CCN(c3ccc(OC)cc3)CC2)ccc1OCC(=O)O
not listed: [10]
inactive: all other assays above

COc1ccc(-n2nc(C(F)F)cc2-c2ccc(S(C)=O)cc2)cc1 (stereo unspecified)
not listed: [3] | [5] | [10]
inactive: all other assays above

Cc1ccc(S(=O)(=O)O)cc1C
not listed: [2] | [3] | [10]
inactive: all other assays above

C=CCCCCCCCCC(=O)O
not listed: [3] | [9]
inactive: all other assays above

C1N2CN3CN1CN(C2)C3
not listed: [4] | [10]
inactive: all other assays above

COCCOCCOCCOC
not listed: [2]
inactive: all other assays above

COC(=O)c1c(Cl)c(Cl)c(C(=O)OC)c(Cl)c1Cl
not listed: [2] | [3]
inactive: all other assays above

CC(C)CCCCCCCOC(=O)CCCCC(=O)OCCCCCCCC(C)C
not listed: [2] | [3] | [5]
inactive: all other assays above

Nc1nc2ncc(CNc3ccc(C(=O)N[C@@H](CCC(=O)O)C(=O)O)cc3)nc2c(=O)[nH]1
inactive: [1] | [2] | [10] | [6] | [7] | [8]

Cn1c(=O)cc(Oc2ccc(F)cc2F)c2cnc(NCC(C)(C)O)nc21
active: [6] 51.6 µM | [7] 9.46 µM
not listed: [5] | [10]
inactive: all other assays above

CCCCCCCCCCCCc1ccccc1
not listed: [2] | [5] | [9]
inactive: all other assays above

CCN(C(=O)c1cc(C)cc(OC[C@H](C)Nc2ccncc2)c1)C(C)C
active: [1] 0.486 µM
not listed: [2] | [9] | [10]
inactive: all other assays above

O=C1CCC(N2C(=O)c3ccccc3C2=O)C(=O)N1 (stereo unspecified)
not listed: [2] | [9]
inactive: all other assays above

Cc1c(-c2cccnc2)c2ccccc2n1CCCCC(=O)O
inactive: [2] | [10] | [6] | [7] | [8]

C=CC(=C)CCC=C(C)C
not listed: [1] | [10]
inactive: all other assays above

CCOCCOCCOCCO
inactive: [2] | [5] | [10] | [6] | [7] | [8]

Nc1cccc(N)c1
not listed: [1] | [4] | [9]
inactive: all other assays above

CCOC(=O)CC(CC(=O)OCC)(OC(C)=O)C(=O)OCC
not listed: [2] | [3] | [9]
inactive: all other assays above

CC(O)CN(CCN(CC(C)O)CC(C)O)CC(C)O (stereo unspecified)
inactive: [1] | [5] | [10] | [6] | [7] | [8]

CC(C)CCO
not listed: [1] | [5] | [10]
inactive: all other assays above

From PubChem BioAssay (EPA / NIEHS)
